Source: PubChem BioAssay (NCI)
The panel holds about 83,000 compounds, 20% with a hit somewhere; the sample as a whole holds those more often.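 Note: values are percent growth. 100 is the growth of untreated cells, values between 100 and 0 indicate rising inhibition; between -100 and 0 indicates cell death.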 Activity calls are given as the source filed them. The calls were made as follows: active = growth percent below 10; inactive = the rest.

test system: UACC-62 melanoma; assay: NCI-60 one-dose screen, 48 h (100 = growth as untreated, 0 = no growth, -100 = all killed); settings: 10 µM unless noted

Compound | growth
O=NN1CCCc2cccc(O)c21 | 26.7% (inactive)
CC(=O)Nc1nc2c(s1)CC[C@@]1(C)C2=CC[C@H]2[C@@H]3CC[C@H](O)[C@@]3(C)CC[C@@H]21 | 34.9% (inactive)
CN(C)CC(C(=O)Cc1ccccc1)c1ccccc1 (stereo not given) | 112% (inactive)
CCOC(=O)[C@@H](C)C[C@H](Cc1ccccc1)NC(=O)c1csc([C@@H](C[C@H](C(C)C)N(C)C(=O)[C@H](CCC(C)C)NC(=O)[C@H]2CCCCN2C)OC(C)=O)n1 | 40.7% (inactive)
CCCCCCCCCCCCCCCCCC1OC[C@H](COC(=O)O[C@@H](C(=O)O[C@H]2C[C@@]3(O)[C@@H](OC(=O)c4ccccc4)[C@@H]4[C@]5(OC(C)=O)CO[C@@H]5C[C@H](O)[C@@]4(C)C(=O)[C@H](OC(C)=O)C(=C2C)C3(C)C)[C@@H](NC(=O)c2ccccc2)c2ccccc2)O1 (stereo not given in full) | 46.8% (inactive)
C=C1C[C@](OC)([C@H](O)C(=O)N[C@@H](OC)[C@@H]2C[C@@H](O)C(C)(C)[C@@H](C[C@@H](COC)OC)O2)O[C@H](C)[C@@H]1C | -92.5% (active)
O=C(Nc1ccc(O)cc1)C(Cl)(Cl)Cl | 93.8% (inactive)
Cc1c(NS(=O)(=O)c2ccccc2)ccc([N+](=O)[O-])c1Cl | 31.2% (inactive)
CCCCN1CCCC[C@@H]1C(=O)N[C@H](C(=O)N(C)[C@H](C[C@@H](OC(C)=O)c1nc(C(=O)NC2CCC(C(=O)OC)CC2)cs1)C(C)C)C(C)C (stereo not given in full) | 33.3% (inactive)
CC1=C(CN)C2=C(C)C3(CC3)[C@@](C)(O)C(=O)C2=C1 | 97% (inactive)
CC(=O)O[C@H]1C(=O)[C@@]2(C)[C@H]([C@H](OC(=O)c3ccccc3)[C@]3(O)C[C@H](OC(=O)[C@H](OC(=O)OC[C@H]4COC(C)(C)O4)[C@@H](NC(=O)c4ccccc4)c4ccccc4)C(C)=C1C3(C)C)[C@]1(OC(C)=O)CO[C@@H]1C[C@@H]2O | 21.7% (inactive)
COC(=O)[C@@H](C)C[C@H](Cc1ccccc1)NC(=O)c1csc([C@@H](C[C@H](C(C)C)N(C)C(=O)[C@@H](NC(=O)[C@H]2CCCCN2C)C2CCCCC2)OC(C)=O)n1 | 36.3% (inactive)
CC(=O)OC1CCC2(C)C(CCC3C2CC(=O)C2(C)C3CC(Sc3ccc(N(CCCl)CCCl)cc3)C2C(C)=O)C1 (stereo not given) | 67.9% (inactive)
COc1ccc(S(=O)(=O)N(Cc2ccc3c(c2)C=CC(C)(C)O3)c2ccccc2)cc1OC | 79.1% (inactive)
CC[C@H](C)[C@H](NC(=O)[C@H]1CCCCN1C)C(=O)N(C)[C@H](CC(=O)c1nc(C(=O)N[C@@H](Cc2ccccc2)C[C@H](C)C(=O)O)cs1)C(C)C | 32.2% (inactive)
O=C1CC2(CC3(Cl)C(Cl)=C(Cl)C2(Cl)C3(Cl)Cl)C(=O)O1 (stereo not given) | 112% (inactive)
CCCCCCCC[N+](C)(CCCCCCCC)CCCCCCCC | -94.5% (active)
CC(=O)O[C@H]1C(=O)[C@@]2(C)[C@H]([C@H](OC(=O)c3ccccc3)[C@]3(O)C[C@H](OC(=O)[C@H](OC(=O)OC[C@@H]4COC(C)(C)O4)[C@@H](NC(=O)c4ccccc4)c4ccccc4)C(C)=C1C3(C)C)[C@]1(OC(C)=O)CO[C@@H]1C[C@@H]2O | 24.2% (inactive)
CC(=O)O[C@H]1C(=O)[C@@]2(C)[C@H]([C@H](OC(=O)c3ccccc3)[C@]3(O)C[C@H](OC(=O)[C@H](OC(=O)OCC4COC(C)(C)O4)[C@@H](NC(=O)c4ccccc4)c4ccccc4)C(C)=C1C3(C)C)[C@]1(OC(C)=O)CO[C@@H]1C[C@@H]2O (stereo not given in full) | 34.4% (inactive)
CCn1cnc2c(Nc3cccc(Cl)c3)nc(N[C@@H]3CCCC[C@@H]3N)nc21 | 10.2% (inactive)
CC[C@H](C)[C@H](NC(=O)[C@H]1CCCCN1C)C(=O)N(C)[C@H](C[C@@H](OC(C)=O)c1nc(C(=O)N[C@@H](Cc2ccccc2)C[C@H](C)C(=O)OC)cs1)C(C)C | 43.6% (inactive)
COC(=O)[C@@H](C)C[C@H](Cc1ccc2ccccc2c1)NC(=O)c1csc([C@@H](C[C@H](C(C)C)N(C)C(=O)[C@@H](NC(=O)[C@H]2CCCCN2C)C(C)C)OC(C)=O)n1 | 49.3% (inactive)
C=C1C(=O)O[C@H]2[C@H]1CC/C(COC(=O)C(=O)c1cn(Cc3ccccc3)c3ccccc13)=C\CC[C@@]1(C)O[C@@H]21 | -87.4% (active)
CN(CCCCN(C)CCOS(C)(=O)=O)CCOS(C)(=O)=O | 56.1% (inactive)
NC(=O)CNc1ccc([As]=[As]c2ccc(NCC(N)=O)cc2)cc1 (stereo not given) | 26.1% (inactive)
